Screening data deposited in PubChem BioAssay by National Center for Advancing Translational Sciences (NCATS).
IMPase Li cell: membrane-permeable IMPase blocker, potentiated with lithium; CHO-M1 cells, IP1 TR-FRET (IP-One), carbachol + lithium; Potency, µM (highest dose often 59.4 µM), without a hit: at the top dose activity, negative = IMPase inhibition, actives largely listed as inhibitors; hit rate 0.35% among 210,000;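 note: IP1 builds up when IMPase is blocked and the TR-FRET signal falls; potency is the fitted concentration of half-maximal effect; plate controls were basal vehicle for no effect and high inhibitor control for full effect; nearly all actives have a fitted effect of over 50% in size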
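Concentration–response in CHO-M1 cells, lithium-potentiated; 30 min at 37C. IP1 detected by competitive TR-FRET after 10 min lysis at RT. Hill-fitted AC50.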
TRPV1 PAM: enhances activation of the human vanilloid receptor TRPV1; TRPV1-expressing cells, Fluo-8 calcium influx, capsaicin EC20 potentiation; potentiation, % at 8.33 µM; hit rate 0.02% among 320,000; AID 540277; in the data active = potentiation above about 80%; inconclusive = between about 30% and that limit; note: 0% is about no effect
Target sequence (Q8NER1 whole entry, looked up): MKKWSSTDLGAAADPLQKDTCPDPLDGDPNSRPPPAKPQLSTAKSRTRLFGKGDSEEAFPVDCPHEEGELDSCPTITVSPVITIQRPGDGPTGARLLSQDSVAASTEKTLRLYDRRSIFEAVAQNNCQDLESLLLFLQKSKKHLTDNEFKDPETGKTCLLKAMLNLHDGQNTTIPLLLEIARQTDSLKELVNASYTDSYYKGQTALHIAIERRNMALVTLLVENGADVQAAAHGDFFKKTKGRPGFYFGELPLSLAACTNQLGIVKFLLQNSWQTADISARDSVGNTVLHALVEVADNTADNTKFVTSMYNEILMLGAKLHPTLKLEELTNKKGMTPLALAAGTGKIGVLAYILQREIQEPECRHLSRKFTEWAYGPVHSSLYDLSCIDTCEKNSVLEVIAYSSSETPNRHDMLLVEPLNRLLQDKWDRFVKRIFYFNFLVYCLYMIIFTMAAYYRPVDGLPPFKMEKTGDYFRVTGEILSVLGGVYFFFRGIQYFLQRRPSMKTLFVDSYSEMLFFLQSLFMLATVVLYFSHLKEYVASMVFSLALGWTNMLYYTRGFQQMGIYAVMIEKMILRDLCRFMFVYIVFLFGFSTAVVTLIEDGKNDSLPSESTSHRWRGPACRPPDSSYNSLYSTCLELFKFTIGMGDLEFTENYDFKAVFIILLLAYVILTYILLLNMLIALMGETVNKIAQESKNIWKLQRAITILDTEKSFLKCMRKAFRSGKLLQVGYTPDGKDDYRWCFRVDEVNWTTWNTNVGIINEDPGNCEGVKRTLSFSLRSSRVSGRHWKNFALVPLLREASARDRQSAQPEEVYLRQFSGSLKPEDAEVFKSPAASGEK
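Cells expressing TRPV1 were dye-loaded with Fluo-8 and read kinetically: 10 s baseline, 3 min after compound (agonist portion), then 2 min after EC20 capsaicin (allosteric enhancer portion). Calcium-bound dye fluorescence at 480/520 nm.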
TRPV1 agonist: activates the human vanilloid receptor TRPV1; Q8NER1; TRPV1-expressing cells, Fluo-8 calcium influx, agonist mode; activation, % at 8.33 µM; hit rate 0.19% among 320,000; AID 540275; in the data active = activation above about 80%; inconclusive = between about 30% and that limit; note: 0% is about no effect
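TRPV1-expressing cells were cultured overnight at 35.5C and loaded with Fluo-8 calcium dye for 40 to 90 min at room temperature. After a 10 s baseline, compound was added and calcium influx was read kinetically for 3 min (ex 480/em 520 nm).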
AT treatment: potential ataxia-telangiectasia treatments restoring KAP-1 phosphorylation; F2112 A-T fibroblasts, KAP-1 phosphorylation AlphaLISA; neocarzinostatin DNA damage 30 min before lysis; Potency, µM (highest dose often 57.5 µM), inactives show at the top dose activation, most hits filed as activators; hit rate 0.19% among 320,000; AID 485349; note: potency is the fitted concentration of half-maximal effect; % of control where 0% means no effect; nearly all actives have a fitted effect of over 45% in size
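ATM-like activity read as KAP-1 phosphorylation via AlphaLISA donor/acceptor antibody pairs after lysis and 6 hr at 25C. Cells were ATM-null patient fibroblasts (F2112, hTERT), dosed 60 min, then exposed to the DSB inducer NCS for 30 min.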
The depositor's hits bear a star; i = inactive; ? = inconclusive; · = not tested or not shown; [ ] = dose if it differs, or a comment. Shown are actives, neighbours in structure and some others; about 0.55% of the full set was active somewhere. Unless noted, calls come from the whole dose curve; as a rule, active = well fitted curve in the direction sought with a large enough effect; inconclusive = small, poorly fitted or top-dose-only effect, or another doubt; inactive = no such curve, though single readings can be large; an effect the other way counts as inactive or inconclusive.

SMILES	IMPase Li cell	TRPV1 PAM	TRPV1 agonist	AT treatment
Cc1ccc(C2(CCN)CCOC(C(C)C)C2)cc1 (centres undefined)	1%	-11	12	-1%
COc1ccc(-c2ccc(C(=O)O)c(=O)[nH]2)cc1	3.2µM*	-2	-3	8%
COc1ccc(CCNC(=O)Cc2ccc(OC)c(OC)c2)cc1OC	2%	-2	11	-1%
O=C(O)Cc1[nH]cnc1C(=O)O	2%	·	·	·
O=C(NCc1ccncc1)C1CCCN(S(=O)(=O)c2cc(Cl)ccc2Cl)C1 (centres undefined)	·	-18	87*	-2%
O=C(O)/C(=C\c1ccccc1)Cc1ccccc1	0%	·	·	·
COc1ccc(CC(=O)Nc2oc(-c3ccccc3)c(-c3ccccc3)c2C#N)cc1OC	12%	-3	84*	-2%
Cc1ccc2c(c1)Sc1ccccc1CC2=O	5%[38.3 µM]	-5	1	40µM*
Cc1[nH]c2c(C)cccc2c1CC(=O)O	7%	24	-16	-1%
Cn1c(=O)c2c(nc(C(=N)SCC(=O)O)n2C)n(C)c1=O	-6%	·	·	·
Oc1ccc(Br)cc1C1C=C(c2ccc3c(c2)OCO3)NC(c2c(F)cccc2Cl)N1 (centres undefined)	·	21	4	·
c1ccc(Nc2ccnc(Nc3ccccc3)n2)cc1	·	-11	8	20µM*
CCC(=O)c1ccc2c(c1)OCCO2	·	9	-1	10µM*
CCCCCCCC1=Cc2ccccc2C(C(C(C)=O)C(=O)OC)N1C(=O)OC (centres undefined)	4%	·	·	·
Cc1nc(C(F)(F)F)ccc1C(=O)Nc1ccc(C(F)(F)F)cn1	·	-21	82*	5%
Oc1cc(Nc2ccc(N3CCCCC3)cc2)cc2cccnc12	·	·	·	-11%
COc1ccc(/C=C/C(=O)Nc2cccnc2Cl)cc1	·	-22	85*	-16%
CC(=O)N[C@@H]1CONC1=O	1%	·	·	·
COCCCNc1oc(/C=C/c2ccccc2)nc1C#N	·	-26	?	16µM*
Cc1c(N2C(=O)C(=O)/C(=C(/O)c3ccc(Br)cc3)C2c2cccnc2)c(=O)n(-c2ccccc2)n1C (centres undefined)	8.9µM*	-15	5	-1%
CC(=O)c1sc(NC(=O)C(C)C)nc1C	11µM*	14	-4	3%
Cc1cc(Sc2nnc(N)s2)c2ccccc2n1	·	24	-11	40µM*
O=C1CCCCN1CCC(=O)N1CCCC(Nc2ccccc2)C1 (centres undefined)	·	7	0	-3%
COc1ccc(CCNC(=O)CCCOc2ccc(C)cc2)cc1OC	0%	-43	?	1%
c1coc(-c2nc3cc4ccccc4cc3nc2-c2ccco2)c1	·	-8	-1	·
SMILES	IMPase Li cell	TRPV1 PAM	TRPV1 agonist	AT treatment
CCCCc1nc2c(c3c1C[C@H](C)OC3)CN(C(=O)NCc1ccco1)CC2	6%	·	·	·
CCOC(=O)c1ccc(NC(=O)N2CCN(c3cccc(OC)c3)CC2)cc1	9%	-20	99*	0%
CC(=O)[C@]1(O)Cc2c(O)c3c(c(O)c2[C@@H](O[C@H]2C[C@H](N)[C@H](O)[C@H](C)O2)C1)C(=O)c1c(O)cccc1C3=O	31%	·	·	·
Cn1c(-c2c(N)n(CCc3ccccc3)c3nc4ccccc4nc23)nc2ccccc21	-18%[38.3 µM]	0	13	·
Cc1cccc(-n2ncc3c(NCCN4CCOCC4)ncnc32)c1	10µM*	-4	5	3%
CC(Sc1ccc2ccccc2n1)C(=O)O (centres undefined)	8.9µM*	1	-1	5%
CCN(c1ccc(NC(=O)c2ccc(Cl)nc2)cc1)C(C)C	9%	-11	84*	-2%
Cc1cc(SC(C)C(=O)O)nc2ccccc12 (centres undefined)	?	6	0	-2%
COc1ccccc1[C@H]1C(c2ccccc2)=NN(c2ccccc2)[C@@H]1CO	25µM*	·	·	25%
CC(=O)Nc1ccc(Nc2ncnc3c2cnn3-c2cccc(C)c2)cc1	-4%	11	-3	6%
COc1ccc(C(=O)Nc2ccc(C(=O)OCC(=O)c3ccccc3)cc2)cc1	-3%[38.3 µM]	-28	-1	14%
Fc1ccc(N2N=C(c3cccs3)CC2c2ccccc2)cc1 (centres undefined)	10µM*	-4	9	22µM*
CCc1ccc(NC(=O)c2cc(C)on2)cc1	-14%[38.3 µM]	-22	?	6%
CCc1nnc(NC(=O)CSc2nc3ccccc3s2)s1	-3%	-2	-1	-2%
COC(=O)c1sccc1NC(=O)C1CCCCC1C(=O)O (centres undefined)	·	9	-2	10%
Cc1ccc2[nH]c3c(=O)n(N)c(C)nc3c2c1	14%	-4	-1	-3%
CC(=O)Nc1ccc(O)c(-c2nc3ccccc3s2)c1	-4%	-13	?	8%
Nc1ccccc1N=Cc1ccc(-c2cccc(Cl)c2)o1	19%	1	117*	5%
O=c1c2ccccc2oc2ccccc12	-2%	·	·	·
S=c1nc(-c2ccccc2)[nH]c2ccc(Br)cc12	·	2	1	32µM*
Cc1nc2c(S(=O)(=O)c3ccccc3)cnn2c(C)c1C	-1%	82*	2	2%
CCOC(=O)c1sc2nc(C)nc(SCC(=O)NC3CCS(=O)(=O)C3)c2c1C (centres undefined)	13µM*	-2	1	9%
CS(=O)(=O)c1ccc2nc(NC(=O)c3ccccc3Cl)sc2c1	·	-5	-1	-1%
CCC(=O)Nc1cc2nn(-c3ccc(OC)cc3)nc2cc1C	11µM*	-1	2	-1%
CN(C)Cc1ccc(-c2cc3onc(-c4ccccc4)c3c(=O)n2C)cc1	15%	·	·	·
CCN1C/C(=C\c2cccc([N+](=O)[O-])c2)C(=O)/C(=C/c2cccc([N+](=O)[O-])c2)C1	11%	-5	-1	22µM*
Nc1c(Br)cc(Br)c2cccnc12	·	-5	-4	·
O=C(CNS(=O)(=O)c1ccc2ccccc2c1)OCC(=O)c1ccc(Br)s1	1.8µM*	5	-2	4%
